Values without a mark were called inactive.
The molecules below were run against NADPH oxidase 4 (Homo sapiens) (UniProt Q9NPH5) (assay: compounds shifting NOX4 Amplex Red fluorescence – cell-based, HEK293-NOX4, tetracycline-induced, NOX inhibitor project, primary screen (AID 1160)). Conditions: HEK293-NOX4, Amplex Red H2O2 fluorescence, 45 min; higher = more signal, called active from +8 up or from −8 down.
Chain of NADPH oxidase 4 (Homo sapiens) (Q9NPH5 whole entry, looked up): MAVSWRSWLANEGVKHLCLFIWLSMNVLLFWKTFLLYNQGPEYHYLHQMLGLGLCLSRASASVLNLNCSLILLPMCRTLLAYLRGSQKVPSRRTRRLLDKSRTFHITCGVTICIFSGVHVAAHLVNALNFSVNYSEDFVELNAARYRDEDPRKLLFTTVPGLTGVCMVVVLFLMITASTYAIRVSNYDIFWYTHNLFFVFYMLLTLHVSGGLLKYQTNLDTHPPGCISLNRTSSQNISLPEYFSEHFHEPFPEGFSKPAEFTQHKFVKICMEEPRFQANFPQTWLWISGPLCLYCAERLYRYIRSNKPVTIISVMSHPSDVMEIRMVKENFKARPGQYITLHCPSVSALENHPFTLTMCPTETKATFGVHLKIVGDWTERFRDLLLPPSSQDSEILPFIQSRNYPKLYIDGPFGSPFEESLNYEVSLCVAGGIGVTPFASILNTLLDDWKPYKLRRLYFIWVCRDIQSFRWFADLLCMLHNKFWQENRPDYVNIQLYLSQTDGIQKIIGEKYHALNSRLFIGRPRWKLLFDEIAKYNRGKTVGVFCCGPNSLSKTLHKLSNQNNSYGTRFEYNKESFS

Compound | z-score
Cc1cc2c(nc1C)CCCCN2CC(C)ON=C[C@@H](C)[C@H](OCc1ccccc1)C(C)C (stereo partly specified) | -0.45
CO[C@@H]1C=CCC(=O)N2CCC[C@H]2C(=O)OC[C@@H](C)C(=O)OC[C@H]1C | 0.766
CO[C@@H]1C=CCC(=O)N[C@@H](C)C(=O)OC[C@@H](OC)[C@H](C)CCCC(=O)OC[C@H]1C | 0.957
COc1ccc(COC(=O)NN=C2C[C@@H](O)[C@@H](O)[C@@H]3[C@@H]4C(=O)N(c5ccc(F)cc5F)C(=O)[C@@H]4CC[C@H]23)cc1 | -0.481
CC(C)[C@@H](OCc1ccccc1)[C@H](C)C=NOC[C@@H](O)COCc1ccco1 | 0.402
O=C1[C@H]2[C@H]3[C@H](O)[C@H](O)CC(=NOCc4ccccc4)[C@@H]3CC[C@H]2C(=O)N1C[C@@H]1CCCO1 | 0.531
CC(C)=CCCC(C)=CCON=C1C[C@@H](O)[C@@H](O)[C@@H]2[C@@H]3C(=O)N(C(C)(C)C)C(=O)[C@@H]3CC[C@H]12 | 0.427
CCOC(=O)[C@H](Cc1ccccc1)NC(=O)CCC1CC(OC(=O)NCCc2ccc(F)cc2)CC2(CCCC(COC(=O)NCCc3ccccc3OC)O2)O1 (stereo partly specified) | 0.151
COc1ccc(COC(=O)NN=C2C[C@@H](O)[C@@H](O)[C@@H]3[C@@H]4C(=O)N(C5CCCCC5)C(=O)[C@@H]4CC[C@H]23)cc1 | 0.507
CC(C)=CCCC(C)=CCON=C1C[C@@H](O)[C@@H](O)[C@@H]2[C@@H]3C(=O)N(C4CCCCC4)C(=O)[C@@H]3CC[C@@H]12 | 0.435
COC(=O)[C@@H]1CC[C@H](C)[C@@H](c2ccc(C)cc2)N1C(=O)c1ccc(C=NO[C@@H]2O[C@H](COC(C)=O)[C@@H](OC(C)=O)[C@H](OC(C)=O)[C@H]2OC(C)=O)cc1 | -0.674
COc1cccc([C@H]2Oc3ccc(OC)cc3C(=NOC[C@@H](O)[C@H]3O[C@@H]4OC(C)(C)O[C@@H]4[C@H]3O)[C@@H]2O)c1 | -0.776
O=C1[C@H]2[C@H]3[C@H](O)[C@H](O)CC(=NO[C@@H]4O[C@H](CO)[C@@H](O)[C@H](O)[C@H]4O)[C@H]3CC[C@H]2C(=O)N1c1cccc(Oc2ccccc2)c1 | 0.325
CCN1C(=O)[C@H]2[C@H]3[C@H](O)[C@H](O)CC(=NOCC(C)C)[C@@H]3CC[C@H]2C1=O | 0.324
CC(C)C[C@H](NC(=O)CCC1CC(OC(=O)NCc2cccc3ccccc23)CC2(CCCC(COC(=O)NCc3ccccc3)O2)O1)C(=O)NCC(c1ccccc1)c1ccccc1 (stereo partly specified) | 0.194
COC(=O)CC=C[C@@H](C)[C@@H](C=NOC[C@H]1O[C@H](c2ccccc2)C=C[C@@H]1Oc1ccc(OC)cc1)NS(=O)(=O)c1ccc(C)cc1 | 0.0179
C#CCCCON=C1C[C@@H](O)[C@@H](O)[C@@H]2[C@@H]3C(=O)N(c4ccc(F)cc4F)C(=O)[C@@H]3CC[C@H]12 | 0.615
CO[C@H]1COC(=O)[C@@H](Cc2ccccc2)NC(=O)[C@@H](C)COC(=O)CCC[C@@H]1C | 0.533

Compound | z-score
COc1cccc([C@H]2Oc3ccc(OC)cc3C(=NO[C@@H](C)c3cn([C@H](CO)Cc4ccccc4)nn3)[C@@H]2O)c1 | -0.424
CCOC(=O)NN=C1C[C@@H](O)[C@@H](O)[C@@H]2[C@@H]3C(=O)N(Cc4ccc5c(c4)OCO5)C(=O)[C@@H]3CC[C@H]12 | -0.0101
O=C(NN=C1C[C@@H](O)[C@@H](O)[C@@H]2[C@@H]3C(=O)N(C[C@@H]4CCCO4)C(=O)[C@@H]3CC[C@H]12)OCc1ccccc1 | 0.0865
CC(C)CON=C1C[C@@H](O)[C@@H](O)[C@@H]2[C@@H]3C(=O)N(c4ccc(F)cc4F)C(=O)[C@@H]3CC[C@H]12 | 0.632
C[C@@H](c1ccccc1)N1C(=O)[C@H]2[C@H]3[C@H](O)[C@H](O)CC(=NO[C@@H]4O[C@H](CO)[C@@H](O)[C@H](O)[C@H]4O)[C@@H]3CC[C@H]2C1=O | 0.552
CCOC(=O)[C@H](CC(C)C)NC(=O)CCC1CC(OC(=O)NCc2ccc3c(c2)OCO3)CC2(CCCC(COC(=O)NCC3CCCCC3)O2)O1 (stereo partly specified) | 0.563
O=C1[C@H]2[C@H]3[C@H](O)[C@H](O)CC(=NOC[C@@H](O)COCc4ccco4)[C@H]3CC[C@H]2C(=O)N1C[C@@H]1CCCO1 | 0.557
CCOC(=O)NN=C1C[C@@H](O)[C@@H](O)[C@@H]2[C@@H]3C(=O)N([C@@H](C)c4ccccc4)C(=O)[C@@H]3CC[C@@H]12 | 0.589
CC(CCN1CCCc2nc(C)c(C)cc21)=NOC(C)CN1CCCCc2nc(C)c(C)cc21 (stereo unspecified) | -1.71
CO[C@H]1COC(=O)[C@H](C)NC(=O)CC=C[C@@H](C)[C@H](OC)COC(=O)[C@@H](OCc2ccccc2)C=C[C@@H]1C | 0.332
COC(=O)[C@H](C)NC(=O)CCC1CC(OC(=O)NCCc2ccc(F)cc2)CC2(CCCC(COC(=O)NCc3cccc(C(F)(F)F)c3)O2)O1 (stereo partly specified) | -1.65
CCOC(=O)CCN1C(=O)[C@H]2[C@H]3[C@H](O)[C@H](O)CC(=NOCC(C)C)[C@H]3CC[C@H]2C1=O | 0.148
CCOC(=O)NN=C1C[C@@H](O)[C@@H](O)[C@@H]2[C@@H]3C(=O)N([C@@H](C)c4ccccc4)C(=O)[C@@H]3CC[C@H]12 | 0.67
COc1ccc(O[C@H]2C=C[C@@H](c3ccccc3)O[C@@H]2CON=C(C)CCN2CCc3nc(-c4ccccc4)c(-c4ccccc4)cc3C2)cc1 | 0.00405
C#CCCCON=C1C[C@@H](O)[C@@H](O)[C@@H]2[C@@H]3C(=O)N(c4ccc(F)cc4F)C(=O)[C@@H]3CC[C@@H]12 | 0.813
Cc1ccc(S(=O)(=O)N[C@H]2COC(=O)CC=C[C@@H](C)COC(=O)CC=C[C@@H]2C)cc1 | 0.684
CC(C)CON=C1C[C@@H](O)[C@@H](O)[C@@H]2[C@@H]3C(=O)N(C[C@@H]4CCCO4)C(=O)[C@@H]3CC[C@@H]12 | 0.816
Cc1ccc(S(=O)(=O)OC[C@H]2CN3[C@H](c4ccc(Br)cc4)[C@@H](C)CC[C@H]3C(=O)O2)cc1 | 0.484

Reference: PubChem BioAssay
